Here are results for 40 sequences from the OligoGym collection.
Further: reference of the scale not given here.

The first experiment deals with PPM1E. As to the kind of experiment: pooled miR-30 sensor sort-seq; sequence = guide strand. The note with it: shRNA.
TTGCTTTCTTTGGTGCACCAGG showed a sensor-assay potency score (higher = more potent) of -0.843.
In the case of TTTCTCACAAGCATAACCTGGG, the sensor-assay potency score (higher = more potent) is 0.732.
As to TAGATTGAAAACACTGTACTTT, the sensor-assay potency score (higher = more potent) turned out to be 0.776.
Consider TTGCTTGCTTCTATTTGTGTGA, for which the sensor-assay potency score (higher = more potent) is -0.309.
Same read-out and setting: under TTTGGATTAAACCTGAATCTGT stands -0.682; under TTTTAGATTGAAAACACTGTAC, 0.00481; under TAGTTCAACAGCTTGGCCCTTT, 0.206.
Still for that read-out and setting: the same measure for TATTTGTGTGAGATCTAGGTAG: 0.201; for TATATTTGTAGAGCTGCTGCAG: 0.13; for TAAAACTTTGGATTAAACCTGA: -0.0256.
In the case of TACAGCTTTGTTCATGTCCCTC, the sensor-assay potency score (higher = more potent) is -0.388.
Same read-out and setting: the same measure for TTACATTTAAGAATTGAGCCAT: 0.639.

Another experiment deals with PPM1F. The experiment is described as above. The note with it: shRNA.
In the case of TCTGTCTGTAGCAGCTGTGAAA, the sensor-assay potency score (higher = more potent) was -1.23.
The same measure, in the same setting: under TTTCCTGAGAAACATCTGGTCG stands -0.801; under AAGGTCTGTCTGTAGCAGCTGT, -0.309; under TAAATTATATGACACAACAGGT, -0.732.
TTAAATTATATGACACAACAGG came in with a sensor-assay potency score (higher = more potent) of -0.831.
The same measure, in the same setting: the same measure for AACATCTGGTCGGTGCGCCGGA: -0.815; for TTATATGACACAACAGGTCATC: -0.681.
Turning to ATATCTGTAAATATGAACCCAC, the sensor-assay potency score (higher = more potent) is -0.596.
For TATGACACAACAGGTCATCTTG, the sensor-assay potency score (higher = more potent) is -0.621.
TTCTGGTCTGTGTGGCTCCATC yielded a sensor-assay potency score (higher = more potent) of -1.7.
On to TCAAACACAGCAAAGTAGGCGC, for which the sensor-assay potency score (higher = more potent) was -0.108.
For the sequence TACCTCGCAGCATCCACGCCTC, the sensor-assay potency score (higher = more potent) is -0.377.

For another experiment, the target named is PPM1J. The experiment is described as above. The note with it: shRNA.
TTGATGACCTCGGCGTAGCCTG: the sensor-assay potency score (higher = more potent) is -0.901.
Still for that read-out and setting: the same measure for TTGGATATAGCGGACATCCCTT: -0.328.
The same measure, in the same setting: the same measure for TTCCGGACAATGATGGCCCTGC: 0.189; for TAGATCACAACCAGTGCACAGC: -0.65.
On the same count and under the same terms, the same measure for ACAGTCAGTAGTGACATCCCAC: -0.629.
Regarding TAGCAGGTAGATCACAACCAGT, the sensor-assay potency score (higher = more potent) was -1.29.
TACTCCTGTAACACTCCTCCGA came in with a sensor-assay potency score (higher = more potent) of -0.279.
Still for that read-out and setting: the same measure for TAGCACATCATCTGGGCAGTGC: -0.403.
As for TCGATCTTTTTGTAGGCCCAGC, the sensor-assay potency score (higher = more potent) was -1.4.
Still for that read-out and setting: the same measure for TCTTTTTGTAGGCCCAGCCGGT: -1.16; for TTCACTGCCTAGCAGCTCTGGT: -0.516.
Still for that read-out and setting: under AAGTATCTCTACCAGGTCCTTT stands -0.98.

The target of a further experiment is PPP1R13B. The description is as above. The note with it: shRNA.
TTTCTTCAGCTTGTTCTCCTGG displayed a sensor-assay potency score (higher = more potent) of 0.329.
The same measure, in the same setting: under TTCACTGATTCGCTTGTCCATC stands -0.504.
The sequence TACATTTATTACATTTCTCTGA had a sensor-assay potency score (higher = more potent) of -0.374.
Sequence TTGCTGTAGTCGACTTGTCCTC came in with a sensor-assay potency score (higher = more potent) of -0.682.
